The list is not random: actives were taken first. Their share in the collection is about 3.5%.
Rv3671c protease = inhibits the M. tuberculosis serine protease Rv3671c. P9WHR9. hit rate 0.048% among 320,000. AID 2606. inhibition, % at 5.96 µM; in the data active = inhibition above about 38%;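 note: extracellular domain of Rv3671c used as enzyme; 0% = enzyme with DMSO and 100% = no enzyme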
FBA Mtb inh = inhibits M. tuberculosis FBA enzyme. P9WQA3. purified M. tuberculosis FBA, fluorescence read-out. inhibition, % at 1 µM. hit rate 2.3% among 360,000. AID 588726;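 note: 0% = vehicle and 100% = reference inhibitor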
GDH-TPI counter-1 = counter-screen for M. tuberculosis FBA inhibitors: GDH-TPI coupled enzymes | hit rate 1.2% among 360,000 | GDH-TPI coupled enzyme counterscreen, NADH absorbance | inhibition, % at 4.8 µM | AID 588335; in the data active = inhibition above about 30%;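 note: 0% = DMSO wells and 100% = wells lacking the enzyme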
UGM FP inh = inhibitors of M. tuberculosis UDP-galactopyranose mutase; purified UGM, fluorescence polarization probe displacement; inhibition, % at 10 µM; hit rate 0.06% among 320,000; in the data active = inhibition above about 10%, passing the limit was not always enough; inconclusive = no clear call, values can overlap the other calls
Target sequence (P9WIQ1 whole entry, looked up): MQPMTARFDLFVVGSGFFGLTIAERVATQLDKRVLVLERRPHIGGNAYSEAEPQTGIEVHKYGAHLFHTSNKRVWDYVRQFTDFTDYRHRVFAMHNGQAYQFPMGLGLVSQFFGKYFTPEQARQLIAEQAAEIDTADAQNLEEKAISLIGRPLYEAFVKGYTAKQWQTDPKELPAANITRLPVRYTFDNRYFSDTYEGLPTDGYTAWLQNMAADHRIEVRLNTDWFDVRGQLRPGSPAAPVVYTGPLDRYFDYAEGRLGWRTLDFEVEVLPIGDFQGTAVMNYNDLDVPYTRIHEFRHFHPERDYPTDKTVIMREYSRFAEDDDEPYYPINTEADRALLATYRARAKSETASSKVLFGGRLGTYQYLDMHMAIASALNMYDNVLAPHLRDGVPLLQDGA
Mtb bLac sens = beta-lactam sensitization of Mtb H37Rv; M. tuberculosis H37Rv growth with meropenem, percent inhibition; inhibition, % at 25 µM; hit rate 0.27% among 330,000; call rule not given here;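 note: growth measured after seven days incubation then overnight dye step; 0% = bacteria only wells and 100% = bacteria with antibiotic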
Mtb FBA confirm = confirmation of M. tuberculosis fructose-bisphosphate aldolase inhibitors; shares compounds with FBA Mtb inh; purified M. tuberculosis FBA, fluorescence read-out; inhibition, % at 1 µM; hit rate 78% among 5,600;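 note: 0% = vehicle wells and 100% = reference inhibitor wells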
GDH-TPI counter-2 = inhibits GDH-TPI coupling enzymes, flagging Mtb FBA hits. shares compounds with FBA Mtb inh. GDH-TPI coupled enzyme counterscreen, fluorescence. inhibition, % at 1 µM. hit rate 81% among 5,600. AID 652141; in the data active = inhibition above about 10%
* marks the source's active call; other numbers are inactive results; ? = inconclusive; . = no result shown; + = active, no number. Cut-off read from the data, not from the text of the source, unless noted: active = inhibition above about 27%; inactive = the rest.

SMILES | Rv3671c protease | FBA Mtb inh | GDH-TPI counter-1 | UGM FP inh | Mtb bLac sens | Mtb FBA confirm | GDH-TPI counter-2
CCCn1c2ccccc2c2nnc(SCC(=O)OCC)nc21 | 0 | 52* | 25 | -1 | . | 38* | 64*
Nc1nccnc1C(=O)OCC(=O)NCCc1ccc(Cl)cc1 | 3 | 102* | 2 | 2 | -4 | -5 | -5
Cc1cccn2c(=O)c3cc(C(=O)NCCc4ccccc4)sc3nc12 | -3 | 35* | 6 | -2 | 2 | 0 | 2
CN(C)CCN(Cc1cc2cc3c(cc2[nH]c1=O)OCO3)C(=S)NCC1CCCO1 (configuration not stated) | -3 | 50* | 22 | 3 | -12 | 0 | -4
Cc1cc(N2CCOCC2)nc2ccc(NC(=S)N3CCCCC3C)cc12 (configuration not stated) | 14 | 36* | 14 | -1 | 94 | 122* | 95*
Cc1ccc2nc3c(cc(C(N)=S)c(=N)n3CCCOC(C)C)c(=O)n2c1 | 8 | 48* | 4 | 0 | ? | 84* | 66*
CCCCc1c(C)nc2cc(-c3ccco3)[nH]n2c1=O | 0 | 12 | -8 | -2 | -1 | . | .
O=C(COc1ccc2c3c(c(=O)oc2c1)CCCC3)NCCN1CCOCC1 | -11 | 48* | 15 | -1 | -6 | -1 | -2
O=C(NCCC1=CCCCC1)C1CCN(S(=O)(=O)c2cccc(C(F)(F)F)c2)CC1 | -1 | -3 | 1 | -2 | 1 | . | .
CC1=CC2=NC(=O)CC(C)(C(=O)N(CC(=O)NC3CCCC3)c3ccccc3C)N2C=C1 (configuration not stated) | 0 | 62* | 10 | -4 | 0 | + | +
NC(=O)c1sc2nc(-c3ccccc3)ccc2c1N | -1 | 0 | -2 | 1 | 0 | . | .
CC1=CC(c2ccc(Cl)cc2)n2nc(NS(=O)(=O)c3ccc(C)cc3)nc2N1 (configuration not stated) | -7 | 80* | 12 | -3 | 6 | 68* | 63*
CC(=O)NNC(=S)Nc1cc(S(=O)(=O)N(C)C)ccc1C | -9 | 2 | 8 | 1 | 3 | . | .
NS(=O)(=O)c1cccc(NC(=O)c2ccc(S(=O)(=O)N3CCCCCC3)cc2)c1 | -10 | -4 | -4 | 3 | -7 | . | .
O=C1/C(=C\c2ccccc2)SC(=S)N1CCC(=O)N1CCCCC1CCO (configuration not stated) | 2 | -2 | 9 | 3 | 6 | . | .
COc1cccc(C=NNc2nc3ccccc3s2)c1OC | . | 1 | 14 | . | . | . | .
OC(c1ccc(-c2ccccc2)cc1)c1ncc(-c2ccccc2Cl)[nH]1 (configuration not stated) | . | -1 | 3 | . | . | . | .
Cc1[nH]c2ccccc2c1/C=N/NC(=O)c1cccc(F)c1 | 2 | 2 | 19 | 1 | 1 | . | .
COc1ccccc1CN1CCN(S(=O)(=O)c2ccc(C)cc2)CC1 | -1 | 0 | 0 | 1 | -6 | . | .
CC(=O)Nc1ccc(S(=O)(=O)NC(C)c2ccccc2)cc1 (configuration not stated) | . | 31* | 2 | 1 | 0 | 123* | 95*
O=C(Nc1cc2c3c(c1)CC(=O)N3CCC2)c1ccc(Br)o1 | 0 | 2 | 11 | -1 | -2 | . | .
CCOC(=O)CCc1c(C)c2ccc(OCc3ccc([N+](=O)[O-])cc3)cc2oc1=O | 10 | 8 | 2 | 1 | 0 | . | .
CCc1ccc(OCC(=O)N2CC(C(N)=O)Oc3ccccc32)cc1 (configuration not stated) | 5 | -1 | 18 | 0 | 8 | . | .
Cc1ccc2nc(-c3ccc(O)cc3)c(Nc3ccc4c(c3)OCCO4)n2c1 | 4 | 36* | 2 | -2 | 2 | + | 162*
O=C1NC2(CCSC2)C(=O)N1CC(=O)N(Cc1ccccc1)C1CCS(=O)(=O)C1 (configuration not stated) | -2 | 0 | 5 | 0 | 3 | . | .
SMILES | Rv3671c protease | FBA Mtb inh | GDH-TPI counter-1 | UGM FP inh | Mtb bLac sens | Mtb FBA confirm | GDH-TPI counter-2
NC(=O)c1ccccc1NCC(=O)c1ccc(F)cc1 | -11 | 31* | -4 | 1 | -2 | 103* | 87*
O=C1C[C@@H]2c3c(cccc3CN1Cc1ccccc1F)C[C@@H](O)[C@H]2O | . | -1 | 3 | . | . | . | .
CN(C(=O)C1CCCO1)c1nnc(-c2ccccn2)s1 (configuration not stated) | -2 | 68* | 10 | 3 | -7 | 160* | 146*
CC1(C)Oc2ccc3ccc(=O)oc3c2/C(=C/NNC(N)=O)C1=O | 0 | -5 | 11 | -2 | -2 | . | .
CCC(C)Sc1cccc(-c2nc3cc(C)ccn3c2NC2CCCCC2)c1 (configuration not stated) | -8 | 45* | 24 | . | 87 | 140* | 133*
CCOC(=O)C1=C(C)NC(C)=C(C(=O)OCC)C1c1cn(-c2ccccc2)nc1-c1ccco1 | -4 | 61* | 4 | 3 | 0 | 3 | -6
